Cycloheximide cs = affects cycloheximide protein synthesis inhibition readout, counter-screen | cell reporter, cycloheximide protein synthesis inhibition counterscreen | max response, % | 300,000 tested, 12% active | AID 2314; in the data active = max response mostly above about 13%, no sharp cut-off; inactive = mostly below about 14%; note: read at 38.3 µM for the half of the compounds with a filed dose; 0% is about no effect
Shiga toxin inh = inhibitors of Shiga toxin in Vero cells. AID 2315. inhibition, % at 38.7 µM. Vero cells, Shiga toxin protein synthesis inhibition reporter. 290,000 tested, 9.2% active; in the data active = inhibition mostly above about 28%, no sharp cut-off; inactive = mostly below about 43%; note: 0% is about no effect
SARS PLP yeast = SARS-CoV PLP inhibition in yeast. Potency, µM (doses to about 32.9 µM), for inactives: top-dose activity, positive = growth rescue, most hits filed as activators. 330,000 tested, 0.19% active. AID 485353. S. cerevisiae expressing SARS-CoV PLpro, growth rescue; calls by dose curve; note: potency is the fitted concentration of half-maximal effect; 0% is about no effect; nearly all actives have a fitted effect of over 55% in size
Pf growth 96h = inhibits malaria parasite growth, 96 h; P. falciparum luciferase reporter growth, 96 h; Potency, µM (doses to about 28.7 µM), inactives show at the top dose activity change, negative = inhibition, usual class: inhibitors; 320,000 tested, 6.9% active; AID 504834; note: potency is the fitted concentration of half-maximal effect; % is set by controls: 0 for no effect and ±100 for the full control effect
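P. falciparum expressing integrated firefly luciferase, in erythrocytes at 2% hematocrit, 0.05% parasitemia, incubated with compounds 96 h at 37 C, 5% CO2. Growth inhibition read as loss of luminescence; two-generation exposure targets delayed-death apicoplast inhibitors.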
AMA1 RON2 block = disrupts binding of P. falciparum AMA1 to RON2 | 360,000 tested, 0.2% active | Potency, µM (series often up to 58.2 µM), for inactives: at the highest dose activity change, negative = inhibition, most hits filed as inhibitors | AID 720542 | AlphaScreen AMA1-biotinylated RON2 peptide binding;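 note: potency is the fitted concentration of half-maximal effect; 0% = vehicle wells and -100% = peptide control; nearly all actives have a fitted effect of over 45% in size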
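AMA1 (3D7) with his tag at 25 nM final met compounds first, then biotinylated RON2 peptide at 25 nM; detection used donor plus acceptor beads, 10 µg/mL apiece, read by AlphaScreen after 30 min at room temperature.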
Pf growth 48h = inhibits P. falciparum growth in the first generation, 48 h; P. falciparum luciferase growth in erythrocytes, 48 h; Potency, µM (highest dose often 28.7 µM), without a hit: at the top dose activity change, negative = inhibition, hits mostly inhibitors; 310,000 tested, 5.9% active; AID 504832; note: potency is the fitted concentration of half-maximal effect; % is set by controls: 0 for no effect and ±100 for the full control effect
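Read-out is firefly luciferase luminescence from an integrated reporter in P. falciparum, so falling signal marks reduced parasite growth. Infected erythrocytes were at 2% hematocrit and 0.1% parasitemia (final) in Albumax-supplemented RPMI 1640.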
An asterisk follows results filed as active; ? = inconclusive; · = no result given; [ ] = remark or other dose. In the library only some 19% were active in any assay of this set; here they are far more common. Unless noted, calls come from the whole dose curve; as a rule, active = well fitted curve in the direction sought with a large enough effect; inconclusive = small, poorly fitted or top-dose-only effect, or another doubt; inactive = no such curve, though single readings can be large; an effect the other way counts as inactive or inconclusive.

SMILES	Cycloheximide cs	Shiga toxin inh	SARS PLP yeast	Pf growth 96h	AMA1 RON2 block	Pf growth 48h
Cc1nc(SCc2cccc(F)c2)[nH]c(=O)c1C#N	1	-22	1%	?	-1%	-15%
Cc1nn(C)c(C)c1CN(C)S(=O)(=O)c1ccc2ccccc2c1	-4	-5	29%	?	0%	13µM*
O=C(NCc1ccco1)c1cc(-c2cccs2)on1	55*	121*	2%	-26%	-9%	337%
CC1CCN(C(=O)c2ccc3c(c2)OCCO3)CC1	46*	55*	2%	·	-11%	-16%
Cc1ccc(SCc2cc(=O)[nH]c(/N=C(\N)Nc3ccccc3Sc3ccccc3)n2)cc1	-1	2	-8%	10µM*	-7%	?
CCN(CC)CCC=C(c1cccs1)c1cccs1	·	·	·	·	-10%	·
COc1ccc(C=C2C(=O)c3ccccc3C2=O)cc1O	38*	115*	-3%	12µM*	-22%	2%
CCOc1cc(CN2CCN(C(=O)c3cccc4ccccc34)CC2)ccc1OC	1	-13	4%	?	?	8.3µM*
Fc1cc(Cl)c(OCc2noc(-c3ccsc3)n2)c(Cl)c1	21*	35*	1%	74%	-1%	292%
COc1ccc([C@@H]2[C@@H]3C(=O)N(C(C)(C)C)C(=O)[C@@H]3[C@]3(Cc4ccccc4)C(=O)N(c4ccc(Br)cc4)C(=O)N23)cc1	12*	9	-4%	5.2µM*	-11%	4.1µM*
O=C(CCc1ccccc1)Nc1cccnc1Cl	18*	40	0%	70%	3%	55%
COC(=O)c1c(NC(=O)C2SC(=NC3CCCCC3)C(C(N)=O)=C2N)sc2c1CCCC2 (stereo not drawn)	-7	-17	-9%	-12%	0%	10%
CCc1ccc(-c2nc(CS(=O)CC(=O)NCCCN3CCC(C)CC3)c(C)o2)cc1 (stereo not drawn)	19*	19	-2%	5%	0%	?
C[C@H](CO)N1C[C@H](C)[C@@H](CN(C)S(=O)(=O)c2ccccc2C#N)OCc2cn(nn2)CCCC1=O	·	·	·	·	7%	·
COC(=O)C1=C(c2ccc(-c3ccccc3)c(F)c2)C[C@@H]2CC[C@H]1N2C(=O)N1CCc2cc(OC)c(OC)cc2C1	·	·	4%	?	-25%	5.9µM*
CC1Cc2ccccc2N1C(=O)CSc1nnc(N)s1 (stereo not drawn)	-1	-12	-3%	6%	-11%	-17%
Cc1ccc(C2C(=O)N(C3CCCC3)CC(=O)N2C2CCCCC2)cc1 (stereo not drawn)	-6	-9	-2%	?	-3%	·
Fc1ccc2nc3[nH]c4ccccc4c3nc2c1	44*	62*	-15%	-10%	14%	143%
O=[N+]([O-])c1ccc(NCCCNS(=O)(=O)c2ccccc2)c(Cl)c1	0	-5	-18%	0%	-3%[2.32 µM]	-16%
N#Cc1cn(-c2ccccc2)nc1-c1ccccc1	21*	25	1%	-8%	11%	90%
CCS(=O)(=O)c1ccc2oc(Nc3cccc(OC)c3)nc2c1	20*	41	0%	32%	16%	109%
NS(=O)(=O)c1cccc(NC(=O)COC(=O)Cc2n[nH]c(=O)c3ccccc23)c1	·	·	2%	?	1%	-13%
COc1ccc(NCc2nc3ccccc3n2C)cc1	35*	66*	-3%	?	15%	170%
O=[N+]([O-])c1ccc2c(c1)N([O-])C1(CCCCC1)[N+]2=O	0	19	0%	-29%	-3%	?
CCn1cc(C(=O)NC(=S)Nc2sc3c(c2C(=O)OC)CCCCCC3)cn1	4	-7	?	?	-24%	7%
SMILES	Cycloheximide cs	Shiga toxin inh	SARS PLP yeast	Pf growth 96h	AMA1 RON2 block	Pf growth 48h
CCCOc1cccc(C(=O)N/N=C/c2coc3ccccc3c2=O)c1	12	-5	?	13µM*	138%	22%
CCn1c(-c2ccc[nH]c2=O)nc2ccccc21	1	-6	0%	45%	9%	20%
O=C1c2ccccc2NC(c2cccs2)N1O (stereo not drawn)	·	·	0%	3%	18%	-4%
COc1ccc(C(C)=O)cc1Cn1c(C)c(C(=O)NCc2ccc(C(F)(F)F)cc2)sc1=O	·	·	·	·	-2%	·
COc1ccc2ccccc2c1/C=N/NC(=O)c1cccc([N+](=O)[O-])c1	3	3	0%	4%	4%	-9%
O=C(Nc1ccccc1F)c1cc2nc(C(F)F)cc(C(F)F)n2n1	22*	52*	6%	114%	-5%	97%
Cc1cc(C)c(NC(=O)CC(=O)c2ccccc2)c(Cl)c1	22*	65*	-4%	8%	4%	19%
CCn1cc(C(=O)NC(=S)Nc2ccccc2[N+](=O)[O-])cn1	35*	58*	·	32%	107%	-6%
C/C(=N\NC(=O)CSc1nc2ccccc2o1)c1cccc(O)c1	2	18	2%	22%	98%	8%
Cc1ccc(C)c(S(=O)(=O)N=Nc2c(O)[nH]c3ccccc23)c1	-3	9	0%	49%[5.75 µM]	14%	4%
Cc1ccccc1NC(=O)CSCc1nc(N)nc(Nc2ccccc2C)n1	16*	4	3%	-13%	-3%	4%
COc1ccc(NC(=O)C2CC2(Cl)Cl)cc1S(=O)(=O)N1CCCCC1 (stereo not drawn)	·	·	·	·	5%	·
Cc1cc(Cl)ccc1NC(=O)CCC(=O)N/N=C/c1cc([N+](=O)[O-])ccc1O	1	-7	0%	?	122%	?
CCCCOc1ccc(C(=O)N=c2sccn2C)cc1OC	44*	65*	-6%	69%	-13%	87%
COc1ccc(C)cc1S(=O)(=O)N1CCC2(CC1)OCCN2S(=O)(=O)c1cccs1	·	·	2%	?	-2%	?
CNC(=O)COC(=O)c1ccc(-c2nc3ccccc3s2)s1	29*	53*	12%	119%	-5%	·
CCC(C)(C)n1nnnc1C(c1cc2ccc(OC)cc2[nH]c1=O)N1CCc2ccccc21 (stereo not drawn)	19	-8	-1%	32%	-23%	5.2µM*
O=C(Nc1ccc(F)c(Cl)c1)c1ccc2sc([C@@H]3O[C@H](CO)[C@H](O)[C@H](O)[C@H]3O)nc2c1	·	·	·	·	11%	·
O=C(c1ccc(F)cc1)N(c1ccccn1)C1CCCCC1	2	-4	0%	5%	8%	-12%
Cc1nc(NC(=O)c2cccc(Cl)c2)sc1C(=O)N1CCCCC1	-3	-12	1%	28%	-2%	?

Screens: PubChem, National Center for Advancing Translational Sciences (NCATS)
